Activity calls are given as the source filed them.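 Rule for the calls: active = inhibition of the reporter signal at or above 50%; inactive = inhibition below 50%.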
Test: inhibitors of poly I:C-induced TLR3 signaling, primary screen, cell-based, poly I:C stimulus, luciferase, 10K MLSCN set (AID 602277)
Conditions: HEK293-TLR3 RL24 IRF3 luciferase reporter, at 10 µM, active compounds read high

inhibition, inactive:
CN(Cc1ccccc1)Cc1nc2c(c(=O)n(C)c(=O)n2C)n1Cc1ccc(Cl)cc1 2.58%
C=CCOC(=O)CCC(=O)Nc1cc(OC)nc(OC)n1 19.2%
O=C(NCc1cccs1)c1cc2c(s1)-c1ccccc1OC2 -187%
O=C(O)CN1C(=O)C2(OCCCO2)c2ccccc21 18.6%
CS(=O)(=O)c1ccc2nc(NC(=O)c3cccs3)sc2c1 -21.1%
CSc1nc(C)cc(OCC(=O)N2CCOCC2)n1 23.9%
CC1CN(C(=O)CSc2nnc(-c3ccncc3)n2-c2ccccc2)CC(C)O1 (stereo unspecified) 24.3%
CCOC(=O)c1cccc(NC(=O)c2ccco2)c1 -83.6%
Cc1ccc(Cn2c(=N)c(C(=O)NCc3ccco3)cc3c(=O)n4ccccc4nc32)cc1 10.3%
COC(=O)c1ccccc1S(=O)(=O)NC(=O)c1ccccc1 24.3%
N#Cc1ccc(COC(=O)Cn2nnc(-c3ccccc3)n2)cc1 19.4%
CCOC(=O)Nc1c(O)ccc2oc(C)c(-c3ccccc3)c12 28.6%
CCOC(=O)C1CCN(Cc2ccc(OC)c(C)c2OC)CC1 7.91%
O=C(CSCc1cnn(-c2ccccc2)c1-n1cccc1)NCC1CCCO1 (stereo unspecified) 15.3%
CCOc1ccc(C2CC(c3cccc(OC)c3)Nc3nc(N)nn32)cc1 (stereo unspecified) -1.03%
CCOc1ccc(-c2nc(C#N)c(NCc3ccc4c(c3)OCO4)o2)cc1 -18.3%

— PubChem BioAssay
